Experimental data from paper PMC7819943, “Rice protein-binding microarrays: a tool to detect cis-acting elements near promoter regions in rice”.
Over roughly 35,000 sequences, “fluorescence intensity (a.u.)” has its median near 10,000; the highest 2% begin near 52,000. Shown is part of a subset that was picked to be rich in the highest values.

biological target: T1, OsWOX13 (Oryza sativa, UniProt Q5QMM3 1-267); experiment: protein-binding microarray (RPBM); PBS, 2% BSA, 51.3 ng/ul salmon testes DNA, 50 uM zinc acetate, 200 nM TF, 25 C, 1 h; high values mean tight binding; settings: protein: recombinant; tags: N-terminal polyhistidine and DsRed monomer fusion (pET32a); label: CyDye5-dUTP incorporated in the synthesized complementary strand; 3' TTTTT single-stranded linker to array surface; dsDNA, one strand shown
T1 sequence: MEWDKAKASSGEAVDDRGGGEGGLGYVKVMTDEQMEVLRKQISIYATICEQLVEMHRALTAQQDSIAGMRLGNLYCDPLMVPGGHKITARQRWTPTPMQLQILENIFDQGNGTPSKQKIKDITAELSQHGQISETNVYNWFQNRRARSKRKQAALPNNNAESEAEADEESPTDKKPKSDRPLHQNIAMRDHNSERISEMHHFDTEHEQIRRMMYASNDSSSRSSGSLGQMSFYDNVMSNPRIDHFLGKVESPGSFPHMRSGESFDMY
Summary of the method: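 For the binding signal, per-feature fluorescence intensity was read in arbitrary units on an Axon 4000B scanner. Before scanning, a 2% BSA-blocked custom Agilent array made double-stranded with Cy5-dUTP was washed after 1 h at 25 °C with 200 nM protein and 50 µM zinc acetate. The proteins were Ni–NTA-purified transcription factors with N-terminal polyhistidine and DsRed fusions, expressed in E. coli BL21-CodonPlus.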

Sequence | binding signal
TCATGTCATAAATTAAATTATTTGAAATTATTTGGTACAGCGGAGTCACCTAGTGCAG | 13900 fluorescence intensity (a.u.)
AAACTGATTCTTTGATTATTGACGTCTCATAGACCTACGTCGGAGTCACCTAGTGCAG | 31600 fluorescence intensity (a.u.)
TGTGATTAGTTCTAATTTAATATAGCAAGAACTAGTGGATCGGAGTCACCTAGTGCAG | 53800 fluorescence intensity (a.u.)
TGCTTGTAATTTCTATAAAATTAGCAGTATTTTGATGCTACGGAGTCACCTAGTGCAG | 9240 fluorescence intensity (a.u.)
TTCACGCTTGATTGGGCTGGGATTAAGGCCCATTTATACACGGAGTCACCTAGTGCAG | 23500 fluorescence intensity (a.u.)
GTATATTTAATAATAAATCAACTCGCAATGAGACAAAATGCGGAGTCACCTAGTGCAG | 4570 fluorescence intensity (a.u.)
TTATATAGTTACCAAAATTTGACAGCAAACTAAATGTAGCCGGAGTCACCTAGTGCAG | 3680 fluorescence intensity (a.u.)
CCAGATTGATGGCTATCATCAGGCCATGCTGTTCTCGTCTCGGAGTCACCTAGTGCAG | 59800 fluorescence intensity (a.u.)
GATATGAGTGACTAATTGACTTTGTGTTGATTTCGAGCAGCGGAGTCACCTAGTGCAG | 34600 fluorescence intensity (a.u.)
GCGTAATAGTAATAATTGATTAATGGTGACACGAGAAGGACGGAGTCACCTAGTGCAG | 46600 fluorescence intensity (a.u.)
TGGAGGGATTTGATTTGGAAAGGATTTGGATTCGGGATTGCGGAGTCACCTAGTGCAG | 3870 fluorescence intensity (a.u.)
GCAGCCTAGATTGACAATAGATGAATTGGAGCTAGTAGTGCGGAGTCACCTAGTGCAG | 35400 fluorescence intensity (a.u.)
ACACAATCATTTATACAAAGCATATAATGGGCCTGTTCGGCGGAGTCACCTAGTGCAG | 6100 fluorescence intensity (a.u.)
GAACCTTTTGATTGATTCTCGTCCTACACGCTTGAAGGCGCGGAGTCACCTAGTGCAG | 38200 fluorescence intensity (a.u.)
TGATTAAATTGCTTTAACTTTTATTTAATTTGTAGAAAATCGGAGTCACCTAGTGCAG | 22500 fluorescence intensity (a.u.)
AGTTATTGATAACATAAGCCTTAAAAGTTCGCCCTAACCTCGGAGTCACCTAGTGCAG | 4600 fluorescence intensity (a.u.)
GTAAACTGCAATCAATCAGCCATTAAAATCTCATGCTCTGCGGAGTCACCTAGTGCAG | 60000 fluorescence intensity (a.u.)
TTTTGTGATAGATTTTATATTAAATATATAGTTTTGTTTTCGGAGTCACCTAGTGCAG | 23400 fluorescence intensity (a.u.)
TCTGGGTGATTTGTTGCAAAAGAATATTTTAATTCACTGCCGGAGTCACCTAGTGCAG | 14000 fluorescence intensity (a.u.)
ATGATTAATTATTATTTTAGTGATATGCGATATACTCGTGCGGAGTCACCTAGTGCAG | 65000 fluorescence intensity (a.u.)
TGTAACAAACAGGCTGTAACGGCACCGTAATAAACCCAACCGGAGTCACCTAGTGCAG | 6570 fluorescence intensity (a.u.)
TACTAATTTTGAATTTAGAGCTATTAACCAATAAATTGTTCGGAGTCACCTAGTGCAG | 12200 fluorescence intensity (a.u.)
TCTGTATGGTCTACTTGTTTGATTGATTGATAATTTTACACGGAGTCACCTAGTGCAG | 22300 fluorescence intensity (a.u.)

Sequence | binding signal
TTCCGGACGTGTGATTGCGATGAGACGTGTTGCAATATCCCGGAGTCACCTAGTGCAG | 7260 fluorescence intensity (a.u.)
GGTAATATTTTGATTAAATTTGACTAAATTTTGTTTAAAACGGAGTCACCTAGTGCAG | 11800 fluorescence intensity (a.u.)
GGGGATTGGGAGTTTATACAAGGGAATTGATGGTGAGATTCGGAGTCACCTAGTGCAG | 21000 fluorescence intensity (a.u.)
AGGTTGCAATCATTGGCCAGACGTTGCATGTCGTTGTTGACGGAGTCACCTAGTGCAG | 13700 fluorescence intensity (a.u.)
ATAAATTACTTTTCGTTTGCAAATATGCTGTTTGAATAAGCGGAGTCACCTAGTGCAG | 13300 fluorescence intensity (a.u.)
AGTGTAATTAACTTTCTTCTTCTCTCCAACTGCTTCAGCTCGGAGTCACCTAGTGCAG | 11200 fluorescence intensity (a.u.)
GGTGTCTTGATTGATATGATTTAAATTATTCTTGGTCTTGCGGAGTCACCTAGTGCAG | 58500 fluorescence intensity (a.u.)
AAAATAAACAAATCTATCCACTAACAATTTGACATGATATCGGAGTCACCTAGTGCAG | 7240 fluorescence intensity (a.u.)
AATTCTAATATATTTGATTGTTTCAAAATAAAGTCTTTGCCGGAGTCACCTAGTGCAG | 14700 fluorescence intensity (a.u.)
ATCAAATCAATAATTGAATATATTTTCATAATAAATTTGTCGGAGTCACCTAGTGCAG | 29400 fluorescence intensity (a.u.)
GGAGTGATTAAATTAGTTAATTAGTTAATAATCCCATTGACGGAGTCACCTAGTGCAG | 56800 fluorescence intensity (a.u.)
TTTGCTAGATTGGAGCAAATCGCATATTCTTAACCCCACCCGGAGTCACCTAGTGCAG | 21600 fluorescence intensity (a.u.)
CATTTGATTTTCGGTCTGATTTTGTTATTTCACTGGCAATCGGAGTCACCTAGTGCAG | 24300 fluorescence intensity (a.u.)
TTGTTTGATTTGTTAGGGGTGGTAAGAGCAGCCTTGTATTCGGAGTCACCTAGTGCAG | 21000 fluorescence intensity (a.u.)
CAGGTGTGATTGAAGTGATGTACTCAACTTACACCCGGGCCGGAGTCACCTAGTGCAG | 54400 fluorescence intensity (a.u.)
TTGATTGATGGGTAGTAAGGAAACCTTTTGAATGAGTGGTCGGAGTCACCTAGTGCAG | 64700 fluorescence intensity (a.u.)
CAAAATTTGATGAATGGAAGGGTCGAAACTGAGTGATTGCCGGAGTCACCTAGTGCAG | 23600 fluorescence intensity (a.u.)
ACAAATTGCCAACTCATGAAAGTGATCGATGATGGGCTTACGGAGTCACCTAGTGCAG | 15700 fluorescence intensity (a.u.)
AGACAATTCAATAATTAATCTACACTTTCCTTCCGCACCTCGGAGTCACCTAGTGCAG | 5880 fluorescence intensity (a.u.)
CATATCCCATTTGCCAATCACACCCTGAGAGTATGTATATCGGAGTCACCTAGTGCAG | 6560 fluorescence intensity (a.u.)
CTGATGATTCACCCATGATCGATTGCTCGATCCGTTTAAGCGGAGTCACCTAGTGCAG | 3710 fluorescence intensity (a.u.)
TTGAATTTAAATTTAAACGTATAGTGCCTTCCCTTTTACGCGGAGTCACCTAGTGCAG | 22900 fluorescence intensity (a.u.)
